According to PubChem BioAssay AID1645857 (Buhrlage Lab, Dana-Farber Cancer Institute and Novartis …, 2021):
The campaign covered roughly 47,000 compounds. About 1,400 (3%) were called active. Cut-off read from the data, not from the text of the source: active = inhibition above about 30%; inactive = the rest. For the sample, actives were picked, then their nearest neighbours and some compounds at random.

Biological target: Ubiquitin carboxyl-terminal hydrolase 28 (Homo sapiens) (UniProt Q96RU2)
Assay: blocks human USP28 ubiquitin-rhodamine cleavage (AID 1645857)
Conditions: purified USP28, Ub-rhodamine cleavage fluorescence, 30 min; at 25 µM; hits give high values

Chain of Ubiquitin carboxyl-terminal hydrolase 28 (Homo sapiens) (Q96RU2 whole entry, looked up): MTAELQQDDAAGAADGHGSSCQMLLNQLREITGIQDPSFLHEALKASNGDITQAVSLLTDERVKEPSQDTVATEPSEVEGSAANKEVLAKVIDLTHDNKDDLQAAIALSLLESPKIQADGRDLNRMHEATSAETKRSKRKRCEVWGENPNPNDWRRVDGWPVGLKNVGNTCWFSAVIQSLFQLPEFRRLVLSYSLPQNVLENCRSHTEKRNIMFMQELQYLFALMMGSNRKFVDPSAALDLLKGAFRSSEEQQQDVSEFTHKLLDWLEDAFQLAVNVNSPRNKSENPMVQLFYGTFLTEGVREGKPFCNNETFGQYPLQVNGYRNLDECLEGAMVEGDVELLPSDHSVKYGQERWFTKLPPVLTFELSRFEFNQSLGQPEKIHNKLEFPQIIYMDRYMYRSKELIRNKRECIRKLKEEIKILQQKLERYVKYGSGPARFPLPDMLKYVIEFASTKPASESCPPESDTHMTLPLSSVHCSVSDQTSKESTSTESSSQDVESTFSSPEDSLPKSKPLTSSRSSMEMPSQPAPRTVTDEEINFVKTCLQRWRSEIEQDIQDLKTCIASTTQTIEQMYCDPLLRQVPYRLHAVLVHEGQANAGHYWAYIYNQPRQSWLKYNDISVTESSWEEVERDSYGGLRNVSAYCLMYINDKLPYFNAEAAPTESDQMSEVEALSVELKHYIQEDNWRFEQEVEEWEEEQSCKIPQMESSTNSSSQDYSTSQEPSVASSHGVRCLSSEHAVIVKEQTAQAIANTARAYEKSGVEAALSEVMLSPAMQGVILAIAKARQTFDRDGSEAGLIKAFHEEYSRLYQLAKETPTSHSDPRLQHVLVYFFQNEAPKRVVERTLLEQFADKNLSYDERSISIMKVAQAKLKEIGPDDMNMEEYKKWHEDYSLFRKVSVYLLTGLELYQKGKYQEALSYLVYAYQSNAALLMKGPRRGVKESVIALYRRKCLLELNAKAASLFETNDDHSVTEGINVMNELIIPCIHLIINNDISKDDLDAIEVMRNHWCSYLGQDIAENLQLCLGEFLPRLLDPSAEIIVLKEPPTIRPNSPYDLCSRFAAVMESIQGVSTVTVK

Structure (SMILES) | inhibition
O=C(NCCc1ccc(O)cc1)c1cc(Br)ccc1-n1cnnn1 | 8.86% (inactive)
Cn1c(CCNC(=O)c2ccc(C(C)(C)C)cc2)nc2cccnc21 | -229% (inactive)
COCCn1ccc(-c2cc(C(=O)N3CCCN(C)CC3)c3ccccn23)n1 | -61% (inactive)
COc1ccccc1CNC(=O)c1nc(N2CCSCC2)c2cn(C)nc2n1 | 32.8% (active)
COc1ccc(OC)c(-n2c(CNC(=O)c3ccco3)nnc2SCC(=O)N2CCc3ccccc32)c1 | 0.00951% (inactive)
COc1ccc(NC(=O)CCN2C(=O)c3cccnc3Sc3ccccc32)cc1 | 9.9% (inactive)
COc1ccc(C(C)=O)cc1CSc1nnc(-c2ccccc2OC)n1CCc1ccccc1 | 5.07% (inactive)
CN(c1ccccc1)c1nc(=O)n(CC(=O)Nc2ccc3c(c2)OCCO3)c2ccccc12 | 41.9% (active)
CN(C)CCCNC(=O)/C=C/c1ccc(OCc2c(F)cccc2Cl)cc1 | 34.5% (active)
COC(=O)c1ccc(C2c3[nH]c4ccccc4c3C[C@H]3C(=O)N(CC4CCCO4)CC(=O)N23)cc1 (stereo partly specified) | -2.7% (inactive)
CCN(C(=O)CSc1nnc(-c2ccoc2C)o1)c1ccccc1 | 6.53% (inactive)
O=c1c2[nH]c3ccc(Cl)cc3c2ncn1Cc1cccnc1 | -8.15% (inactive)
NC(=O)c1c(NC(=O)/C=C/C(=O)O)sc2c1CCCCCC2 | -7.88% (inactive)
COCCCNC(=O)c1cc2c(=O)n3ccccc3nc2n1Cc1ccccc1 | 9.14% (inactive)
CN(Cc1cccnc1Oc1ccccc1)C(=O)c1cnccn1 | -1.11% (inactive)
CN1CC(=O)N(C2CCCNC2)Cc2c(NC3CCc4ccccc43)ncnc21 (stereo unspecified) | 90.6% (active)
O=C(c1cccnc1)N1CCN(c2cc(-c3ccccc3)[nH]n2)CC1 | 4.54% (inactive)
CC(C)NC(=O)c1csc(-c2ccc(N3CCCC3)nc2)n1 | -10% (inactive)
Cc1cc(C(=O)CSc2nnc(-c3ccc(F)cc3)n2C)c(C)n1C | -21.9% (inactive)
O=CNC1CC2(CCCCC2)Oc2ccccc21 (stereo unspecified) | -1.81% (inactive)
O=C(Cc1ccccc1F)N1CCCC(c2[nH]nc3nccnc23)C1 (stereo unspecified) | 1.05% (inactive)
c1ccc(-c2csc3ncnc(NC4CCCc5ccccc54)c23)cc1 (stereo unspecified) | -4.83% (inactive)
COc1cc(O)sc1C=Nc1ccc(Oc2ccccc2)cc1 | 40.7% (active)

Structure (SMILES) | inhibition
Cc1cc(-c2nnc(SCC(=O)Nc3ccc(Br)c(C)c3)n2N)n[nH]1 | 38.4% (active)
O=C(Cc1ccc(F)cc1)Nc1ccccc1Cc1ccccc1 | 11.8% (inactive)
O=C(Nc1cccc(S(=O)(=O)N2CCCCCC2)c1)c1ccc(N2CCOCC2)c([N+](=O)[O-])c1 | 35.6% (active)
O=C(Nc1ccc2c(c1)OCO2)c1sc2cc(Cl)ccc2c1Cl | -10.3% (inactive)
COc1ccc(NC(=O)c2cc(=O)[nH]c3ccccc23)cc1S(=O)(=O)N1CCOCC1 | -0.445% (inactive)
CCCC(=O)Nc1nc2ccc(CCC(=O)NCc3ccc(F)cc3)cc2s1 | -4.54% (inactive)
Cc1cc(C(F)(F)F)n2nc(C3CCN(C(=O)c4cc5ccccc5s4)C3)cc2n1 (stereo unspecified) | 17.6% (inactive)
CC1CCCCN1CC(=O)N1CCc2cc(S(N)(=O)=O)ccc21 (stereo unspecified) | -35.3% (inactive)
COc1ccc2c(c1)OC[C@@H](Cc1ccccc1)N(Cc1ccncc1)[C@H]2C | 8.99% (inactive)
CC(C)=CCC(O)C1=CC(=O)c2c(O)ccc(O)c2C1=O (stereo unspecified) | 93.4% (active)
COc1ccccc1NC(=O)C1=C(C)Nc2ncnn2C1c1ccc(C)o1 (stereo unspecified) | 1.41% (inactive)
CCC(=O)Nc1ccccc1SCC(=O)N1c2ccccc2CC1C (stereo unspecified) | 10.9% (inactive)
Cc1cc(-c2cc(N)n(-c3ccccc3)n2)c(C)n1-c1cccc(C(F)(F)F)c1 | 3.89% (inactive)
CS(=O)(=O)c1ccc(Oc2ncc(-c3cccs3)cn2)cc1 | 3.89% (inactive)
O=C(N[C@@H](Cc1ccccc1)C(=O)N1CCc2ccccc2C1)c1cccnc1 | 5.48% (inactive)
CCCCOc1ccc(C(=O)Nc2ccc3c(c2)CCC(=O)N3CCC)cc1 | 84.6% (active)
O=C1CO[C@H]2CN(Cc3ncc[nH]3)C[C@H]2N1c1ccccc1 | 19.7% (inactive)
O=C(NCc1noc(-c2ccccc2)n1)C1CCCC1 | -13.9% (inactive)
O=C(c1ccc2cc[nH]c2c1)N1CCCC2(COCCN(CC3CC3)C2)C1 (stereo unspecified) | -13.8% (inactive)
COC(=O)c1ccc(C(=O)NCC2(O)CCc3ccccc32)cc1 (stereo unspecified) | 6.5% (inactive)
CCC(C)[C@H](NS(=O)(=O)c1ccc(C)cc1)C(=O)N1CCC(C(=O)N[C@H](Cc2c[nH]c3ccccc23)C(=O)O)CC1 (stereo partly specified) | -2.54% (inactive)
CCc1ccc(-n2c(SC(CC)C(=O)NCCOC)nc3n[nH]c(C)c3c2=N)cc1 (stereo unspecified) | -17.1% (inactive)
NCCCC(=O)N1CCC2(CC1)C(=O)NCN2C(=O)Cc1ccccc1 | -0.0141% (inactive)

Structure (SMILES) | inhibition
O=C(Cn1c(=O)n(Cc2ccc3c(c2)OCO3)c(=O)c2ccccc21)NCc1ccco1 | 26.3% (inactive)
CC1CCc2c(sc3nc(CC#N)[nH]c(=O)c23)C1 (stereo unspecified) | -258% (inactive)
CCn1cc(C(=O)OCC(=O)Nc2cc(F)ccc2F)c(=O)c2ccc(C)nc21 | -0.0765% (inactive)
Cc1ccc(C)c(CSc2nc(-c3ccco3)nc3c2c(=O)n(C)c(=O)n3C)c1 | -10.3% (inactive)
CCOc1ccc(NC(=S)Nc2ccc(Cc3ccncc3)cc2)cc1 | 36.8% (active)
Cc1ccc(C)c(CSC2=NCCN2C(=O)c2ccco2)c1 | 70.4% (active)
CC(=O)C[n+]1cc(-c2ccc(C)cc2)n2c1CCC2 | -0.406% (inactive)
Cc1ccc(-c2cc3n(n2)CCCN(C(=O)c2ccccn2)C3)cc1 | 0.0245% (inactive)
Cn1ccc(C(=O)NCc2cnc(C3CCCCO3)nc2)n1 (stereo unspecified) | 6.1% (inactive)
COc1ccc2[nH]c3c(NCCCN4CCOCC4)ncnc3c2c1 | -8.4% (inactive)
O=C(c1cc2c(=O)n3ccccc3nc2n1Cc1ccccc1)N1CCN(c2ccccc2)CC1 | -0.309% (inactive)
CC(=O)N1CCc2cc(S(=O)(=O)NCC(=O)NCc3ccc4c(c3)OCO4)ccc21 | -1.7% (inactive)
CN1CCCN(C(=O)C2CCCCC2)CC1 | -7.1% (inactive)
Cc1cc(C)c(NC(=O)CCN2C(=O)c3cccnc3Sc3ccccc32)c(C)c1 | 32.4% (active)
Cc1nc(SCC#N)c2oc3ccccc3c2n1 | -1.32% (inactive)
O=C(CCc1nnc2n(Cc3ccc(Cl)cc3)c(=O)c3ccccc3n12)NCCN1CCOCC1 | -1.7% (inactive)
COCCN1C(=O)CCc2cc(NS(=O)(=O)c3cc(C)cc(C)c3)ccc21 | -19.5% (inactive)
Cc1nc(-c2cccc(S(=O)(=O)NCc3ccc(Cl)cc3)c2)no1 | 15.5% (inactive)
Cc1cccc(NC(=O)c2ccc(N3CCC(C)CC3)c([N+](=O)[O-])c2)c1C | -2.68% (inactive)
CCCCCCSc1ncnc2c1sc1nc(-c3ccccc3)c3c(c12)CC(C)(C)OC3 | -0.572% (inactive)
Cc1cccc(CNC(=O)C2CCN(c3cnc4nccnc4c3)CC2)c1 | -81.1% (inactive)
Cc1ccc(N2CCCS2(=O)=O)cc1NC(=O)Cc1ccc(Cl)cc1 | 33.1% (active)
CN(C)C(=O)CN1CCC2(CC1)CN(Cc1ccccn1)C(=O)CO2 | 8.76% (inactive)

Structure (SMILES) | inhibition
CCCc1nc2sc3c(N4CCC(C)CC4)ncnc3c2c2c1CCC2 | 2.73% (inactive)
COc1cc(Cn2cnc3c([nH]c4ccc(Br)cc43)c2=O)cc(OC)c1 | 43.8% (active)
Cn1ccc(NC(=O)CN2[C@H](Cc3ccccc3)C[C@]3(C)NC(=O)CCC[C@H]23)n1 | -3.27% (inactive)
CCN(CC)c1ccc(NC(=O)Nc2ccc(OCc3ccccc3)cc2)cc1 | -7.22% (inactive)
c1cc(CNCc2ccc3c(c2)OCO3)ccn1 | -2.19% (inactive)
C=C(CCC(C(=O)O)[C@H]1[C@H](O)C[C@@]2(C)C3=C(CC[C@]12C)[C@@]1(C)CC[C@H](OC(C)=O)C(C)(C)[C@@H]1CC3)C(C)C (stereo partly specified) | 3.27% (inactive)
O=C(CSc1ncnc2c1oc1ccccc12)NC1CCCC1 | 46.9% (active)
CSc1nc2c(c(Nc3ccc(C(C)=O)cc3)n1)CCC2 | 53.2% (active)
C=C1CCC2[C@](C)(CCC[C@]2(C)C(=O)OC)[C@H]1CCc1ccoc1C[N+](C)(C)Cc1ccccc1 (stereo partly specified) | 50.6% (active)
COc1ccc(CCNC(=O)CSc2cn(CCNC(=O)c3ccccc3C)c3ccccc23)cc1OC | 13.1% (inactive)
COc1ccccc1NC(=O)CCC(=O)N1CCSc2ccccc21 | -4.12% (inactive)
CCc1ccc(NC(=O)CSc2nnc(-c3cnccn3)n2Cc2ccco2)cc1 | -5.3% (inactive)
Cn1c(SCc2ccc(Cl)cc2)nnc1-c1ccc2c(c1)OCCO2 | 41% (active)
O=C(c1cccc(Nc2ncccn2)c1)N1CCOCC2(C1)CN(c1ccccc1)C(=O)O2 (stereo unspecified) | -1.6% (inactive)
COc1ccccc1Nc1ncnc2oc(C)c(C)c12 | -18.5% (inactive)
COc1ccc(CCNC(=O)c2ccccc2OCc2ccc(F)cc2)cc1 | 10.8% (inactive)
COc1ccc(CNC(=O)c2cccc3cccnc23)cc1 | 4.72% (inactive)
Cc1cccc(OCc2nnc(C3(c4ccc(F)cc4)CCOCC3)o2)c1 | 13.2% (inactive)
CC(C)c1cc(N2CCN(CCc3ccccc3)CC2)n2c(nc3ccccc32)c1C#N | -23.5% (inactive)
CCN1CCC2(CC1)OC(=O)C(C)=C2C(=O)NCc1ccccc1OC | -9.74% (inactive)
CC(=O)c1ccc(NC(=O)CCCn2nc([N+](=O)[O-])cc2C)cc1 | 9.41% (inactive)
COc1ccccc1CNC(=O)c1c(O)c2cccnc2n(-c2ccccc2)c1=O | -16.9% (inactive)
